Inconclusive results are not listed. Calls of active or inactive are those of the source. The call rests on the fitted dose curve; in most records, active means well fitted inhibition curve with a large enough effect; inconclusive means small, poorly fitted or top-dose-only effect; inactive means flat fitted curve, though single readings scatter.
Tests used:
CRL-7250 = normal cell line; assay: Cytotoxic Profiling of Annotated Libraries Using Quantitative High-Throughput Screening (AID 1296008); conditions: Five cell lines viability, CellTiter-Glo ATP luminescence, 48-72 h; stronger effect = lower value; on max response: on the % scale 0 is the no-effect control and ±100 the full control effect
How it was run: (§1)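 Cells exposed to compounds for 48 or 72 hr at 37 degrees Celsius. Viability read as ATP-coupled luminescence with CellTiter-Glo after 10 min at room temperature.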

HEK293 = assay: as above; conditions: Five cell lines viability, CellTiter-Glo ATP luminescence, 48-72 h; stronger effect = lower value
How it was run: as §1

HaCat = assay: as above; conditions: Five cell lines viability, CellTiter-Glo ATP luminescence, 48-72 h; stronger effect = lower value
How it was run: as §1

KB-3-1 = assay: as above; conditions: Five cell lines viability, CellTiter-Glo ATP luminescence, 48-72 h, stronger effect = lower value
How it was run: as §1

NIH3T3 = assay: as above; conditions: Five cell lines viability, CellTiter-Glo ATP luminescence, 48-72 h; stronger effect = lower value
How it was run: as §1

HEK293T = assay: qHTS assay to identify novel small-molecules to repurpose for Merkel cell carcinoma treatment (AID 1296009); conditions: MCC and control cell lines, CellTiter-Glo viability, 72 h; at 44.8 µM (top of the series) unless noted
How it was run: (§2)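 Cells were treated for 72 hr at 37 degree celsius with compounds in 8- or 11-point dose response. Viability was read by CellTiter-Glo luminescence, normalized to no-cell (cytotoxicity) and DMSO controls.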

MCC-13 = assay: as above; conditions: MCC and control cell lines, CellTiter-Glo viability, 72 h; series mostly up to 46 µM
How it was run: as §2

MCC-26 = assay: as above; conditions: MCC and control cell lines, CellTiter-Glo viability, 72 h; series mostly up to 46 µM
How it was run: as §2

MKL-1 = assay: as above; conditions: MCC and control cell lines, CellTiter-Glo viability, 72 h; series mostly up to 46 µM
How it was run: as §2

MKL-2 = assay: as above; conditions: MCC and control cell lines, CellTiter-Glo viability, 72 h; series mostly up to 46 µM
How it was run: as §2

PAD = assay: qHTS profiling for inhibitors of Plasmodium falciparum proliferation (AID 504749);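 further: 0% = DMSO vehicle and full inhibition = artemisinin control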; conditions: P. falciparum in erythrocytes, SYBR Green DNA, 72 h; series mostly up to 28.7 µM
How it was run: (§3)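 P. falciparum-infected erythrocytes (0.3% parasitemia, 2.5% hematocrit) incubated with compound 72 h at 37 C, 5% CO2. Parasite DNA detected by SYBR Green after lysis, overnight at room temperature; normalised to 0.29 uM artemisinin and DMSO.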

PC15 = assay: as above; conditions: P. falciparum in erythrocytes, SYBR Green DNA, 72 h; series mostly up to 28.7 µM
How it was run: as §3

PC26 = assay: as above; conditions: P. falciparum in erythrocytes, SYBR Green DNA, 72 h; series mostly up to 28.7 µM
How it was run: as §3

PC49 = assay: as above; conditions: P. falciparum in erythrocytes, SYBR Green DNA, 72 h; series mostly up to 28.7 µM
How it was run: as §3

SC27B = assay: as above; conditions: P. falciparum in erythrocytes, SYBR Green DNA, 72 h; series mostly up to 28.7 µM
How it was run: as §3

TAB109 = assay: as above; conditions: P. falciparum in erythrocytes, SYBR Green DNA, 72 h; series mostly up to 28.7 µM
How it was run: as §3

TAB113 = assay: as above; conditions: P. falciparum in erythrocytes, SYBR Green DNA, 72 h; series mostly up to 28.7 µM
How it was run: as §3

TAB165 = assay: as above; conditions: P. falciparum in erythrocytes, SYBR Green DNA, 72 h; series mostly up to 28.7 µM
How it was run: as §3

W2 = assay: as above; conditions: P. falciparum in erythrocytes, SYBR Green DNA, 72 h; series mostly up to 28.7 µM
How it was run: as §3
Further: nearly all actives have a fitted effect of over 60% in size.

CN1CC(=O)NC1=N
inactive: max response (CRL-7250) -20.6% | outcome (HEK293) | max response (HaCat) -1.43% | max response (KB-3-1) 3.48% | max response (NIH3T3) -1.3% | outcome (HEK293T) | outcome (MCC-13) | outcome (MCC-26) | outcome (MKL-1) | outcome (MKL-2)

CC(C)C[C@@H](N)C(=O)O
inactive: Potency (PAD) | Potency (PC15) | Potency (PC26) | Potency (PC49) | Potency (SC27B) | Potency (TAB109) | Potency (TAB113) | Potency (TAB165) | Potency (W2) | max response (CRL-7250) -5.17% | outcome (HEK293) | max response (HaCat) 4.82% | max response (KB-3-1) 12.7% | max response (NIH3T3) 4.91% | outcome (HEK293T) inactive [at 17.4 µM] | outcome (MCC-13) | outcome (MCC-26) | outcome (MKL-1) | outcome (MKL-2)

CC1(C)S[C@@H]2[C@H](NC(=O)C(C(=O)O)c3ccccc3)C(=O)N2[C@H]1C(=O)O (some centres not stated)
inactive: max response (CRL-7250) -9.98% | outcome (HEK293) | max response (HaCat) -0.997% | max response (KB-3-1) 3.76% | max response (NIH3T3) -1.06% | outcome (HEK293T) | outcome (MCC-13) | outcome (MCC-26) | outcome (MKL-1) | outcome (MKL-2)

COc1ccc(O)cc1
inactive: Potency (PAD) | Potency (PC15) | Potency (PC26) | Potency (PC49) | Potency (SC27B) | Potency (TAB109) | Potency (TAB113) | Potency (TAB165) | Potency (W2) | max response (CRL-7250) -3.8% | outcome (HEK293) | max response (HaCat) -9.9% | max response (KB-3-1) -0.988% | max response (NIH3T3) -13.1% | outcome (HEK293T) | outcome (MCC-13) | outcome (MCC-26) | outcome (MKL-1)

Cc1ccsc1C(=CCCN1CCC[C@@H](C(=O)O)C1)c1sccc1C
inactive: Potency (PAD) | Potency (PC15) | Potency (PC26) | Potency (PC49) | Potency (SC27B) | Potency (TAB109) | Potency (TAB113) | Potency (TAB165) | Potency (W2) | max response (CRL-7250) -7.41% | outcome (HEK293) | max response (HaCat) 3.8% | max response (KB-3-1) 3.88% | max response (NIH3T3) -5% | outcome (HEK293T) | outcome (MCC-13) | outcome (MCC-26) | outcome (MKL-1) | outcome (MKL-2)

CC(=O)Nc1ccc(C(=O)O)cc1
inactive: Potency (PAD) | Potency (PC15) | Potency (PC26) | Potency (PC49) | Potency (SC27B) | Potency (TAB109) | Potency (TAB113) | Potency (TAB165) | Potency (W2) | max response (CRL-7250) -0.409% | outcome (HEK293) | max response (HaCat) 3.25% | max response (KB-3-1) -6.78% | max response (NIH3T3) -2.27% | outcome (HEK293T) | outcome (MCC-13) | outcome (MCC-26) | outcome (MKL-1) | outcome (MKL-2)

OC(CCN1CCCC1)(c1ccccc1)C1CCCCC1 (configuration not stated)
inactive: max response (CRL-7250) -24% | max response (HEK293) -13.4% | max response (HaCat) 3.13% | max response (KB-3-1) -9.13% | outcome (NIH3T3) | outcome (MCC-13) | outcome (MCC-26) | outcome (MKL-1) | outcome (MKL-2)

CC(=O)N1C[C@H](O)C[C@H]1C(=O)O
inactive: outcome (CRL-7250) | max response (HEK293) 1.84% | max response (HaCat) 4.9% | max response (KB-3-1) 8.51% | outcome (NIH3T3) | outcome (MCC-13) | outcome (MCC-26) | outcome (MKL-1) | outcome (MKL-2)

OCCN1C[C@H](O)[C@@H](O)[C@H](O)[C@H]1CO
inactive: max response (CRL-7250) 0.57% | outcome (HEK293) | max response (HaCat) -0.066% | max response (KB-3-1) 4.48% | max response (NIH3T3) -3.52% | outcome (HEK293T) | outcome (MCC-13) | outcome (MKL-1) | outcome (MKL-2)

Cc1cccc(C)c1NC(=O)CC12CCCN1CCC2
inactive: Potency (PAD) | Potency (PC15) | Potency (PC26) | Potency (PC49) | Potency (SC27B) | Potency (TAB109) | Potency (TAB113) | Potency (TAB165) | max response (CRL-7250) 2.63% | outcome (HEK293) | max response (HaCat) -12.5% | max response (KB-3-1) -0.628% | max response (NIH3T3) -1.1% | outcome (HEK293T) | outcome (MCC-13) | outcome (MCC-26) | outcome (MKL-1) | outcome (MKL-2)

CCOC(=O)[C@H](CCc1ccccc1)N[C@@H](C)C(=O)N1Cc2cc(OC)c(OC)cc2C[C@H]1C(=O)O
inactive: outcome (CRL-7250) | outcome (HEK293) | max response (HaCat) 2.61% | max response (KB-3-1) -3.37% | max response (NIH3T3) 2.92% | outcome (HEK293T) | outcome (MCC-13) | outcome (MCC-26) | outcome (MKL-1) | outcome (MKL-2)

C[N+](C)(C)CC[N+]1(C)Cc2c(Cl)c(Cl)c(Cl)c(Cl)c2C1
inactive: Potency (PAD) | Potency (PC15) | Potency (PC26) | Potency (PC49) | Potency (SC27B) | Potency (TAB109) | Potency (TAB113) | Potency (TAB165) | Potency (W2) | max response (CRL-7250) -7.06% | outcome (HEK293) | max response (HaCat) -6.5% | max response (KB-3-1) 9.08% | max response (NIH3T3) 3.9% | outcome (HEK293T) | outcome (MCC-13) | outcome (MCC-26) | outcome (MKL-1) | outcome (MKL-2)

CCN(CC)S(=O)(=O)c1ccc(C(=O)O)cc1
inactive: Potency (PAD) | Potency (PC15) | Potency (PC26) | Potency (PC49) | Potency (SC27B) | Potency (TAB109) | Potency (TAB113) | Potency (TAB165) | Potency (W2) | max response (CRL-7250) -2.94% | outcome (HEK293) | max response (HaCat) 1.67% | max response (KB-3-1) 7.96% | max response (NIH3T3) -6.52% | outcome (HEK293T) | outcome (MCC-13) | outcome (MCC-26) | outcome (MKL-1) | outcome (MKL-2)

O=C(O)C(S)C(S)C(=O)O (configuration not stated)
inactive: max response (CRL-7250) -6.2% | max response (HEK293) -7.93% | max response (HaCat) 3.59% | max response (KB-3-1) -23% | outcome (NIH3T3) | outcome (MCC-13) | outcome (MCC-26) | outcome (MKL-1) | outcome (MKL-2)

From PubChem BioAssay (NCATS)
